Sampled rows, rich in hits. Any-hit rate of the full collection: about 19%.
DT40 TDP1 no CPT – qHTS for Inhibitors of human tyrosyl-DNA phosphodiesterase 1 (TDP1): qHTS in cells in absence of CPT | Potency, µM (titrated, usually from 46.2 µM), inactives show top-dose activity change, negative = growth inhibition, most hits filed as inhibitors | 15% of 420,000 active | DT40 Tdp1-/- hTDP1 cells, no CPT, ATP luminescence, 48 h | AID 686978, 2013; also: potency is read from the fitted curve at half-maximal effect; % is scaled to controls: 0 for no effect and ±100 for the full control effect; nearly all actives have a fitted effect of over 55% in size
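A cellular qHTS used chicken DT40 cells lacking endogenous Tdp1 but carrying stably transfected human TDP1. Compounds were applied without camptothecin, and cell growth kinetics were judged by ATP-dependent luminescence after ≥48 hr.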
MCF10A rerep – DNA re-replication induction in MCF 10a cells; AID 624296; Potency, µM (doses to about 46.1 µM), for the others: top-dose activity, positive = re-replication, hits mostly activators; 2.9% of 350,000 active; MCF 10A DNA re-replication, Hoechst nuclear intensity, 48 h; also: potency is read from the fitted curve at half-maximal effect; % of control where 0% means no effect; nearly all actives have a fitted effect of over 50% in size
TDP1 cell CPT – DT40-hTDP1 cell growth loss with CPT. 12% of 420,000 active. Potency, µM (highest dose often 46.2 µM), for the others: at the highest dose activity change, negative = growth inhibition, hits mostly inhibitors. chicken DT40 Tdp1-/-;hTDP1 cells + 20 nM CPT, ATP luminescence, 48 h; also: potency is read from the fitted curve at half-maximal effect; % is scaled to controls: 0 for no effect and ±100 for the full control effect; nearly all actives have a fitted effect of over 55% in size
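Chicken DT40 Tdp1-/- cells complemented with human TDP1, 400 cells/well, exposed to compounds plus 20 nM camptothecin for at least 48 h at 37 C; viability read as ATP content by CellTiter-Glo luminescence.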
SW480 rereplic – induces DNA re-replication in SW480 colon adenocarcinoma cells; SW480 DNA re-replication, Hoechst DNA content imaging, 48 h; Potency, µM (doses to about 46.1 µM), for inactives: top-dose re-replication activation, actives largely listed as activators; 1.8% of 340,000 active; also: potency is read from the fitted curve at half-maximal effect; % of control where 0% means no effect; nearly all actives have a fitted effect of over 55% in size
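Readout is total intensity of Hoechst-stained nuclei, excited at 405 nm and collected at 500-530 nm. Compound treatment lasted 48 hr at 37 C in 5% CO2 before staining.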
Chronic BCR inh – blocks chronic active B-cell receptor signaling. 0.05% of 340,000 active. ABC-DLBCL IkBa-CBG/CBR reporter, luminescence ratio, 4 h. Potency, µM (highest dose often 46.1 µM), inactives show top-dose activity change, negative = inhibition, actives largely listed as inhibitors; active = well fitted inhibition curve with a large enough effect in the signal ratio, with a control signal flat, not every such curve was filed as active; inconclusive = small, poorly fitted or top-dose-only effect, or effect the other way, or a change in a side signal; the % refers to the signal ratio;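 also: potency is read from the fitted curve at half-maximal effect; plate controls were basal doxycycline-induced cells for no effect and cells given 10 µM MG132 for full effect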
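Cell line TMD8 (human ABC DLBCL), stably expressing tet-inducible CBG68-IkBa fusion and CBR; IMDM/0.5% FBS; cpd up to 46 uM; dox induction, 4 h, 37C/5% CO2; dual luminescence; green/red ratio; MG132 control.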
IL-1B inflam inh – blocks inflammasome-driven IL-1 beta release | activity change, % at 57.5 µM | 4.7% of 360,000 active | AID 743279 | THP-1 LPS/ATP IL-1B secretion, AlphaLISA, 16 h; active compounds read low; in the data active = activity change below about -50%; inconclusive = mostly about -30% to -49%; also: % is scaled to controls: 0 for no effect and ±100 for the full control effect
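Secreted IL-1B measured by AlphaLISA bead assay after 16 h compound exposure of THP-1 cells; compounds (final up to 57.5 uM) added 1 h before LPS (250 ng/mL) and ATP (1.25 mM) stimulation; lower signal means less secretion.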
An asterisk follows results filed as active; u = inconclusive; x = not tested or not shown; [ ] = another dose, or the depositor's remark. Unless noted, calls follow the shape of the dose curve; as a rule, active = well fitted curve in the direction sought with a large enough effect; inconclusive = small, poorly fitted or top-dose-only effect, or another doubt; inactive = no such curve, though single readings can be large; an effect the other way counts as inactive or inconclusive.

SMILES	DT40 TDP1 no CPT	MCF10A rerep	TDP1 cell CPT	SW480 rereplic	Chronic BCR inh	IL-1B inflam inh
O=C(Cc1cccs1)NNC(=S)NC(=O)c1ccc(F)c(F)c1	u	1%	21µM*	0%	u	30
O=C(O)c1ccc(NC(=O)c2ccccc2NC(=O)c2cccc(F)c2)cc1	4%	11%	25%	-63%	9%	-2
CCCCc1ccc(NC(=O)CSc2nc(=O)n(CCCN3CCOCC3)c3c2CCC3)cc1	u	24%	u	13%	-5%	-83*
CCOC(=O)c1c(NC(=O)c2ccccc2C)sc2c1CCCC2	u	x	-21%	x	x	x
CCOC(=O)c1c(C)[nH]c(C(=O)C(C)Cl)c1C (configuration not stated)	u	u	u	2%	-1%	-101*
CCCCN(CC)C(=O)CSc1nc2n[nH]c(C)c2c(=N)n1-c1ccc(CC)cc1	5.2µM*	x	10µM*	x	u	x
CC(=O)NC1=NN(C(C)=O)C(C)(c2cccs2)S1 (configuration not stated)	u	1.3µM*	u	12µM*	-13%	15
CC(=O)c1ccc(NC(=O)c2cc(C3CC3)nc3c2c(C)nn3-c2ccc(C)cc2)cc1	-27%	x	-25%	x	x	x
CC1(C(=O)Nc2cccc(NS(C)(=O)=O)c2)Cc2c(-c3ccc(C(N)=O)cc3)ccnc2O1 (configuration not stated)	-5%	x	-16%	x	x	19
COc1ccc(NC(=O)COc2cccc3c2OC(C)(C)C3)cc1OC	13µM*	20%	21µM*	-26%	0%	0
CNS(=O)(=O)c1ccc2nc(NC(=O)c3ccc(N4C(=O)CCC4=O)cc3)sc2c1	21µM*	-7%	u	-78%	-8%	13
Cc1ccc(NC(=S)NNC(=O)c2cccc([N+](=O)[O-])c2)cc1Cl	-25%	19%	-26%	-7%	u	-3
COc1ccccc1OS(=O)(=O)c1ccc(NC(C)=O)cc1	-23%	-6%	7%	-2%	0%	67
NC(=O)c1sc2nc3c(c(-c4ccco4)c2c1N)CCCC3	16µM*	13%	u	29%	u	-7
O=C(O)COc1ccccc1C(Nc1ccccn1)c1cc(Cl)c2cccnc2c1O (configuration not stated)	u	18µM*	-25%	-2%	-4%	19
Cc1ccccc1-c1cc(Nc2ccccc2)ncn1	-18%	x	-24%	x	x	x
O=C(CSc1nc2ccccc2nc1Cc1ccc(Cl)cc1)N1CCCCC1	16µM*	x	u	x	x	x
CN(C)CCNC(=O)c1coc(=O)c(Br)c1	5.8µM*	22%	2.3µM*	2%	u	-10
CC(=O)C1=CCC(c2ccc(C)o2)N(S(=O)(=O)c2ccc(C)cc2)C1 (configuration not stated)	18µM*	x	16µM*	x	x	0
CCOC(=O)N1CCc2c(sc(NCc3sccc3C)c2C(=O)Nc2cc(Cl)ccc2OC)C1	u	x	-24%	x	-4%	x
CCC1CN(CCNC(=O)C(C)(C)O)Cc2cc(OC)ccc2O1 (configuration not stated)	-12%	x	0%[9.04 µM]	x	x	x
COc1ccc2[nH]c(=O)c(CN(CCN3CCCC3)C(=O)Nc3ccccc3Cl)cc2c1	u	9%	u	1%	1%	-11
COc1cccc(OCCOCC(O)CN2CCN(Cc3ccc(Cl)cc3)CC2)c1 (configuration not stated)	u	u	-26%	-3%	-7%	-17
